SMILES strings stand for the structures. Values without a mark were called inactive. Records with an inconclusive call do not appear. Activity calls are given as the source filed them. Unless noted, the call rests on the fitted dose curve; in most records, active means well fitted curve in the direction sought with a large enough effect in the repeat runs; inconclusive means weak or mixed curves; inactive means no such curve, though single readings can be large; an effect the other way counts as inactive or inconclusive.

The target in assay [1] is Progesterone receptor (Homo sapiens) (UniProt P06401). Briefly: qHTS assay to identify small molecule agonists of the progesterone receptor (PR) signaling pathway (AID 1346784; calls by dose curve; further: nearly all actives have a fitted effect of over 30% in size; further: potency means the concentration at half of the fitted maximal effect). The method in brief: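 The screen uses PR-UAS-bla HEK 293T cells in charcoal-stripped serum (2%). Compounds are applied for 16 hr at 37C after a 6 hr pre-incubation, and reporter activity is detected with a FRET beta-lactamase substrate after 2 hr at room temperature.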
Progesterone receptor (Homo sapiens), sequence (P06401 whole entry, looked up): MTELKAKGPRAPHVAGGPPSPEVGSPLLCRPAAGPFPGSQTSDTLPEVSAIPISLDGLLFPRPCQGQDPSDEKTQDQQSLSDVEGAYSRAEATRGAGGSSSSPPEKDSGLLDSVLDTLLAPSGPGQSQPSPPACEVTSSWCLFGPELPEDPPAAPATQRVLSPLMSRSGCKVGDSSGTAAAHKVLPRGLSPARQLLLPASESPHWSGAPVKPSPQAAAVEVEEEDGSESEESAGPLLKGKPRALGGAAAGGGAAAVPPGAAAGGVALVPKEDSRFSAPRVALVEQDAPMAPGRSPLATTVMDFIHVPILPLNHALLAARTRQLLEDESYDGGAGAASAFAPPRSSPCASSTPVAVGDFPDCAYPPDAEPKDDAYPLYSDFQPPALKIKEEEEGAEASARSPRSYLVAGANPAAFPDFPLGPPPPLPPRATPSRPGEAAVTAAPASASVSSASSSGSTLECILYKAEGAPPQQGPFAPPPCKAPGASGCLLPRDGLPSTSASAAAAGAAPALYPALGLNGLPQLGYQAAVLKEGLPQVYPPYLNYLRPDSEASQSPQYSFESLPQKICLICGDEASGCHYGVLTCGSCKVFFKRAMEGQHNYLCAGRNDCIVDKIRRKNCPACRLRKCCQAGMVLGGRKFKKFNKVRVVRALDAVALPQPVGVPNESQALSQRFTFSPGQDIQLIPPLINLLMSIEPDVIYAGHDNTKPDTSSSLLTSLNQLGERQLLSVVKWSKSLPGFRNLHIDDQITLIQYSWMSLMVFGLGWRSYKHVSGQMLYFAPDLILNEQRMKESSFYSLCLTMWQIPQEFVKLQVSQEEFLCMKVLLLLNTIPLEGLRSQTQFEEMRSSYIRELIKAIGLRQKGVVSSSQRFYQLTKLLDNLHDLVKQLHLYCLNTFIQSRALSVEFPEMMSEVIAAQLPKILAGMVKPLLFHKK
For orientation: Quantitative high-throughput screening tests each substance at several concentrations.

For assay [2] the target is unchanged. The assay is described as follows: qHTS assay to identify small molecule antagonists of the progesterone receptor (PR) signaling pathway (AID 1346795; active means well fitted inhibition curve with a large enough effect in the signal ratio in the repeat runs, not every such curve was filed as active; the % refers to the signal ratio; further: potency means the concentration at half of the fitted maximal effect). The method in brief:
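After 6 hr plating at 37C in 2% stripped-serum medium, PR-UAS-bla HEK293T cells got compounds, then 1 nM R5020. Sixteen hours later, LiveBLAzer substrate was applied for 2 hr at room temperature and fluorescence was recorded.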

Assay [3] can be described thus: qHTS assay to identify small molecule antagonists of the progesterone receptor (PR) signaling pathway - cell viability counter screen (AID 1346798). Further: series mostly up to about 92 µM; nearly all actives have a fitted effect of over 50% in size. The method in brief:
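Viability was determined by ATP-based luminescence (CellTiter-Glo) in PR-UAS-bla HEK293T cells cultured in 2% charcoal-stripped serum and incubated 16 hr with compounds under R5020 stimulation.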

A short description of assay [4]: qHTS assay to identify small molecule antagonists of the TGF-beta/Smad signaling pathway - cell viability counter screen (AID 1346824). Further: nearly all actives have a fitted effect of over 50% in size. Summed up:
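Cytotoxicity counter-screen run in the same wells as the beta-lactamase Smad reporter read: CellTiter-Glo luminescence after 30 min at room temperature. HEK 293T SBE-bla cells had 5 hr compound exposure at 37 C with TGF-beta1 (0.25 ng/mL stock).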

Assay [5] can be described thus: qHTS assay to identify small molecule agonists of the TGF-beta/Smad signaling pathway - cell viability counter screen (AID 1346829). Further: top concentration of the series differs between compounds; nearly all actives have a fitted effect of over 45% in size. The method in brief:
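Luminescence from CellTiter-Glo, read after a 30 min room-temperature incubation, gives cell viability of SBE-bla HEK 293T cells treated 5 hr with compounds at 37 C.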

Assay [6] in a line: qHTS assay to identify small molecule agonists of the TGF-beta/Smad signaling pathway (AID 1346859; active means well fitted activation curve with a large enough effect in the signal ratio in the repeat runs, not every such curve was filed as active; the % refers to the signal ratio; further: series mostly up to about 77 µM). The method in brief:
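Dual-wavelength fluorescence (460/530 nm emission) quantified beta-lactamase expression under the Smad binding element in HEK 293T cells following 5 hr compound treatment at 37 C.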

For assay [7], the target named is Thyrotropin-releasing hormone receptor (Homo sapiens) (UniProt P34981). Briefly: qHTS assay to identify small molecule antagonists of the thyrotropin-releasing hormone receptor (TRHR) signaling pathway (AID 1346877; active means well fitted inhibition curve with a large enough effect in the repeat runs, not every such curve was filed as active; further: series mostly up to about 51 µM). The method in brief:
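TRHR-expressing HEK293 cells were seeded, cultured 18 h at 37 °C, then loaded with calcium dye for 2 h. Compounds were pre-incubated 5 min at room temperature before 1 nM TRH (final) was added, and kinetic fluorescence was recorded for 3 min.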

Assay [8] shares this target. Briefly: qHTS assay to identify small molecule agonists of the thyrotropin-releasing hormone receptor (TRHR) signaling pathway (AID 1346891; calls by dose curve; further: series mostly up to about 58 µM). Summed up: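 Kinetic fluorescence (3 min, 1 s intervals) reported intracellular calcium after compound transfer onto TRHR-Hek293 cells pre-loaded with dye for 2 h at 37 °C.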
Assay [9] is described as follows: Human pregnane X receptor (PXR) small molecule agonists, qHTS cell viability counter screen (AID 1346977). Further: nearly all actives have a fitted effect of over 50% in size. Further: potency means the concentration at half of the fitted maximal effect. The method in brief: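 HepG2 cells stably carrying the PXR-Luc reporter are cultured with 5% charcoal-stripped FBS and treated with compounds for 24hr. CellTiter-Fluor is added at 23hr and fluorescence is read after 1hr.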
The nature of assay [10]: qHTS assay to identify small molecule agonists of the progesterone receptor (PR) signaling pathway - cell viability counter screen (AID 1346799; calls by dose curve; further: nearly all actives have a fitted effect of over 45% in size). Summed up: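 Viability was scored by ATP luminescence (CellTiter-Glo, 30 min, room temperature) in the same wells used for the reporter readout, after 16 hr compound exposure of PR-UAS-bla HEK293T cells.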
On the % scale 0 is the no-effect control and ±100 the full control effect.

Thyrotropin-releasing hormone receptor (Homo sapiens), sequence (P34981 whole entry, looked up): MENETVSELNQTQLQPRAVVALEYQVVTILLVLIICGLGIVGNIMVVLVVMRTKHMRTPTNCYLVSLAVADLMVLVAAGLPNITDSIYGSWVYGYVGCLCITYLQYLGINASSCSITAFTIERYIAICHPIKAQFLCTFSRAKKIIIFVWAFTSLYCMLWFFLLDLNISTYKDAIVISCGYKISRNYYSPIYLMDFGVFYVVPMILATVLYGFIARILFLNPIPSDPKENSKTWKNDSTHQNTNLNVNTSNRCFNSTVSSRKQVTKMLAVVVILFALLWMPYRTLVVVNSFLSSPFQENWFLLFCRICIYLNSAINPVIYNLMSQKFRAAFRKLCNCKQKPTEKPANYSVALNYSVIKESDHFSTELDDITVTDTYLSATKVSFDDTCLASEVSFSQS

On to `CCCS(=O)c1ccc2nc(NC(=O)OC)[nH]c2c1` (configuration not stated), for which the Potency result in assay [1], in assay [2], in assay [3], in assay [8] and in assay [9] was “inactive” each time. For the same compound, the call in assay [4], in [5], in assay [6] and in assay [7] was inactive.
As to `CCCCNc1ccc(C(=O)OCCN(CC)CC)cc1`, the Potency entry in assay [1], in assay [2], in assay [3], in [8] and in assay [9] was “inactive” each time. For the same compound, the outcome in assay [4], in assay [5], in assay [6] and in assay [7] was inactive.
In the case of `O=C1CCCc2ccccc21`, the Potency result in [1], in assay [2], in assay [3] and in assay [9] was “inactive” throughout. For the same compound, the call in assay [4], in [5] and in [6] was inactive.
In the case of `CC1=NN(c2cc(Cl)c(S(=O)(=O)O)cc2Cl)C(=O)C1N=Nc1ccc(S(=O)(=O)O)cc1` (configuration not stated), the Potency result in assay [1], in assay [2], in [3] and in assay [8] was “inactive” each time. Also, the compound was called inactive in assay [4], in assay [5], in assay [6] and in assay [7]. In addition, in [9], the Potency is 54.5 µM (active).
With `O=C(O)CN(CCN(CC(=O)O)CC(=O)O)CCN(CC(=O)O)CC(=O)O`, the activation in [1] was 9.07% [at 19 µM]; in [6], 3.97% [at 15.8 µM]; in [8], -0.051% [at 11.8 µM]. Besides, in assay [2], the activity change, negative = inhibition is -12.7% [at 18.9 µM]. For the same compound, the activity change, negative = cytotoxicity in assay [10] was -4.49% [at 19 µM]; in assay [5], 9.66% [at 15.8 µM]. Moreover, the viability change, negative = cytotoxic in [4] was 3.31% [at 15.8 µM]. Further, the activity, negative = inhibition in [7] is 0.832% [at 10.5 µM].
`Cc1ccc(C)c(N)c1`: the Potency entry in assay [1], in assay [2], in assay [3], in assay [8] and in assay [9] was “inactive” throughout. The call in assay [4], in [5], in assay [6] and in [7] was inactive.
For `CCCCCCCCCCCCCCCCOP(=O)([O-])OCC[N+](C)(C)C`, the Potency result in assay [1], in [2], in assay [3] and in assay [9] was “inactive” in each case. For the same compound, the compound was called inactive in [4], in [5] and in assay [6].
On to `CC(C)=CCCC(C)CCOC=O` (configuration not stated), for which the Potency entry in assay [1], in assay [2], in assay [3], in assay [8] and in assay [9] was “inactive” throughout. Also, the result in [4], in assay [5], in assay [6] and in assay [7] was inactive.
Take `CCOC(=O)CS`: the Potency in assay [1] was 3.15 µM (active). For the same compound, the Potency result in assay [2], in [3], in assay [8] and in assay [9] was “inactive” each time. The result in [4], in assay [6] and in [7] was inactive.
With `CC(=O)OC(C)OC(C)=O`, in assay [1], the Potency is 50 µM (active). The Potency result in [2], in assay [10], in [8] and in assay [9] was “inactive” each time. Also, the result in assay [4], in assay [5], in [6] and in assay [7] was inactive.
Regarding `NNS(=O)(=O)c1ccc(Oc2ccc(S(=O)(=O)NN)cc2)cc1`, the Potency entry in assay [1], in [2], in [3], in assay [8] and in assay [9] was “inactive” in each case. The compound was called inactive in [4], in assay [5], in assay [6] and in assay [7].
Turning to `CN(C)C(=O)NC1(c2ccccc2)CCN(CCC[C@]2(c3ccc(Cl)c(Cl)c3)CCCN(C(=O)c3ccccc3)C2)CC1`, the activation in [1] is -5.56% [at 19 µM]. Further, the activity change, negative = inhibition in [2] was -8.48% [at 18.9 µM]. Moreover, the activity change, negative = cytotoxicity in [10] was 3.74% [at 19 µM]; in assay [5], 2.25% [at 15.8 µM]. The viability change, negative = cytotoxic in [4] is 0% [at 15.8 µM].
For the compound `CC(=O)N(CC(O)CN(C(C)=O)c1c(I)c(C(=O)NCC(O)CO)c(I)c(C(=O)NCC(O)CO)c1I)c1c(I)c(C(=O)NCC(O)CO)c(I)c(C(=O)NCC(O)CO)c1I` (configuration not stated), the Potency result in assay [1], in [2], in assay [3], in assay [8] and in assay [9] was “inactive” each time. In addition, the result in assay [4], in assay [5], in assay [6] and in [7] was inactive.
Take `OCc1ccccc1O`: the Potency entry in assay [1], in [2], in assay [10] and in [8] was “inactive” each time. Besides, the result in assay [4], in assay [5], in [6] and in assay [7] was inactive.
Turning to `Cn1cnc2c(F)c(Nc3ccc(Br)cc3Cl)c(C(=O)NOCCO)cc21`, the Potency result in [1], in assay [2], in [3] and in [9] was “inactive” throughout. Also, the call in [4], in [5] and in assay [6] was inactive.
For `O=C(CCCl)NCc1ccccc1`, the Potency result in [1], in [2], in [3], in [8] and in assay [9] was “inactive” throughout. Besides, the outcome in assay [4], in assay [5], in assay [6] and in assay [7] was inactive.
Regarding `C[C@@H]1CN(c2c(F)c(F)c3c(=O)c(C(=O)O)cn(C4CC4)c3c2F)C[C@H](C)N1`, the activation in assay [1] was 4.11% [at 19 µM]; in [6], -1.32% [at 15.8 µM]; in [8] it was 0.0488% [at 11.8 µM]. Moreover, the activity change, negative = inhibition in assay [2] was 6.07% [at 18.9 µM]. In addition, the Potency result in assay [3] was “inactive”. In addition, in assay [4], the viability change, negative = cytotoxic was 0.903% [at 15.8 µM]. Besides, the activity change, negative = cytotoxicity in assay [5] was -0.146% [at 15.8 µM]; in assay [9], 6.01% [at 19 µM]. For the same compound, the activity, negative = inhibition in assay [7] was -3.72% [at 10.5 µM].
With `CCc1cc2cc(OC)c(OC)cc2c(Cc2ccccc2)n1`, the Potency entry in assay [1], in assay [3] and in [9] was “inactive” in each case. For the same compound, the Potency in assay [2] was 16.8 µM (active). Also, the compound was called inactive in assay [4], in assay [5] and in assay [6].
With `CC(C)(C)c1ccc(OC(=O)c2ccccc2O)cc1`, the Potency entry in [1], in assay [2], in [3] and in assay [9] was “inactive” in each case. Also, the compound was called inactive in [4], in assay [5] and in assay [6].
Regarding `O=C1CCCCCCCCCCC(=O)OCCO1`, the Potency entry in assay [1], in [2], in assay [10], in assay [8] and in assay [9] was “inactive” each time. Besides, the result in assay [4], in [5], in assay [6] and in assay [7] was inactive.
As for `OCC(CBr)(CBr)CBr`, the Potency result in assay [1], in assay [3], in [8] and in [9] was “inactive” throughout. Besides, the Potency in [2] is 34.2 µM (active). Also, the call in assay [4], in assay [5], in assay [6] and in assay [7] was inactive.
In the case of `Cc1ccc([N+](=O)[O-])cc1Cl`, the Potency entry in [1], in [2], in [3], in [8] and in assay [9] was “inactive” each time. The call in assay [4], in assay [5], in assay [6] and in assay [7] was inactive.
For `C/C(=N\O)[C@@H](C)NCC(C)(C)CN[C@H](C)/C(C)=N/O`, the Potency result in assay [1], in [2], in assay [10] and in assay [8] was “inactive” each time. Besides, the call in assay [4], in [5], in assay [6] and in assay [7] was inactive.
As to `CN(C)Cc1ccccc1`, the Potency entry in assay [1], in assay [2], in [10], in [8] and in assay [9] was “inactive” in each case. Further, the call in assay [4], in [5], in assay [6] and in assay [7] was inactive.
With `N#Cc1ccc(C(c2ccc(C#N)cc2)n2cncn2)cc1`, the Potency entry in [1], in assay [2], in assay [3], in [8] and in assay [9] was “inactive” throughout. Further, the compound was called inactive in assay [4], in [5], in assay [6] and in assay [7].
